According to PMC5540273 (PLoS ONE, 2017):

How the values were obtained:
Details in all cases: concentration: 1 μM,replicates: in singlicate; n = 1
[1] = test system: T1, RSK4(Kin.Dom.1-N-terminal)
T1 construct: gene RPS6KA6

[2] = test system: T2, RSK4(Kin.Dom.2-C-terminal)
T2 construct: gene RPS6KA6

[3] = test system: S6K1
[4] = test system: SBK1
[5] = test system: SGK2
[6] = test system: SGK3
[7] = test system: SGK
[8] = test system: SIK2
[9] = test system: SIK
[10] = test system: SLK
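Further: KINOMEscan kinase panel screen.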

SMILES | %Inh [1] | %Inh [2] | %Inh [3] | %Inh [4] | %Inh [5] | %Inh [6] | %Inh [7] | %Inh [8] | %Inh [9] | %Inh [10]
Cl.c1ccc(Oc2ccc(Nc3ccnc4cc(-c5ccc(CN6CCNCC6)o5)ccc34)cc2)nc1 [GW567142] | 0% | 22% | 0% | 0% | 0% | 0% | 22% | 65% | 97.4% | 19%
C[C@@H](Oc1cc(-n2cnc3cc(-c4ccncc4)ccc32)sc1C(N)=O)c1ccccc1Cl [GSK479719] | 25% | 21% | 11% | 19% | 5% | 0% | 0% | 43% | 11% | 99.4%
CCNCC(Cc1ccccc1)NC(=O)c1cc(Br)c(-c2ccnc3[nH]ccc23)s1.Cl.Cl (centres unmarked) [GSK1383280] | 33% | 18% | 67% | 70% | 9% | 82% | 65% | 0% | 0% | 0%
Cn1ccc2ncnc(Oc3ccc(NC(=O)Nc4cnn(C(C)(C)C)c4)c(Cl)c3)c21 | 22% | 0% | 1% | 0% | 12% | 2% | 10% | 10% | 14% | 79%
COc1ccc(Nc2nccc(N3CCC(NC(=O)c4cccc(C#N)c4)C3)n2)cc1 (centres unmarked) [GSK1379730] | 0% | 0% | 0% | 6% | 0% | 0% | 0% | 0% | 18% | 30%
C[C@@H]1CCN(C(=O)N2CCCC2)C[C@@H]1N(C)c1ncnc2[nH]ccc12 | 18% | 31% | 2% | 19% | 3% | 27% | 0% | 6% | 11% | 21%
COC(=O)c1cccc(NC(=O)NC2CCN(c3ccnc(NCc4ccc(F)cc4)n3)CC2)c1 [GSK1379860] | 0% | 0% | 0% | 32% | 0% | 0% | 0% | 0% | 5% | 2%
COC(=O)Nc1nc2cc(Oc3ccc(NC(=O)Nc4cc(C(F)(F)F)ccc4Cl)cc3)ccc2[nH]1.Cl [GW697465] | 0% | 25% | 23% | 1% | 0% | 0% | 2% | 0% | 0% | 63%
CC(C)S(=O)(=O)N1CCN(Cc2ccc3c(c2)nc(NC(=O)c2ccsc2)n3C[C@H](O)c2ccccc2)CC1 [GW635815] | 54% | 9% | 13% | 59% | 0% | 3% | 0% | 19% | 0% | 33%
C[C@@H]1CNc2c(sc3ccc4nc(-c5ccc(O)cc5)ccc4c23)C(=O)N1 | 80% | 8% | 6% | 32% | 8% | 24% | 20% | 16% | 20% | 0%
CN(c1cccc(CNc2nc(Nc3ccc4c(c3)CC(=O)N4)ncc2C(F)(F)F)c1)S(C)(=O)=O | 77% | 54% | 42% | 48% | 0% | 2% | 31% | 56% | 25% | 33%
Cn1ccc2ncnc(Oc3ccc(NC(=O)Nc4cncc(C(F)(F)F)c4)c(Cl)c3)c21 | 0% | 12% | 0% | 0% | 0% | 0% | 0% | 0% | 0% | 20%
Cn1ccc2ncnc(Oc3ccc(NC(=O)Nc4ccnc(C(F)(F)F)c4)c(Cl)c3)c21 | 0% | 2% | 0% | 0% | 10% | 0% | 9% | 8% | 4% | 10%
CNC(=O)c1ccccc1Nc1nc(Nc2cccc(CS(C)(=O)=O)c2)ncc1C.O=CO [GSK1520489] | 99.6% | 49% | 85% | 90% | 14% | 42% | 71% | 95% | 99.6% | 99.9%
O=C(NOCC1CC1)c1cc(Br)c(F)c(F)c1Nc1ccc(I)cc1Cl | 0% | 21% | 19% | 0% | 0% | 0% | 0% | 21% | 0% | 3%
COc1cc2ncn(-c3cc(OCC4CCCCC4)c(C(N)=O)s3)c2cc1OC [GSK204559] | 3% | 20% | 0% | 22% | 0% | 9% | 0% | 0% | 4% | 80%
CN1CCN(CCNc2nc3cc(Oc4ccc(NC(=O)Nc5cc(C(F)(F)F)ccc5F)cc4)ccc3[nH]2)CC1.Cl.Cl [GW768504] | 0% | 0% | 0% | 0% | 0% | 0% | 0% | 0% | 0% | 7%
